# Shown are actives, neighbours in structure and some others; about 2.4% of the full set was active somewhere.
# PP5 primary – PP5 phosphatase inhibitors, primary screen, biochemical, fluorescence | Serine/threonine-protein phosphatase 5 (Homo sapiens), P53041 | purified PP5c, OMFP substrate fluorescence | inhibition, % at 6.7 µM | 0.18% of 320,000 active;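 active = inhibition above the campaign's mean inhibition across all tested compounds plus 3 SD, cut at about 9.5% in these data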
# NadD block – inhibitors of S. aureus NadD, primary screen, biochemical, colorimetric, uHTS. Nicotinate-nucleotide adenylyltransferase NadD (Staphylococcus aureus N315). purified NadD enzyme, colorimetric absorbance read-out. inhibition, % at 20 µM. 0.78% of 360,000 active. AID 602399, 2012; in the data active = inhibition above about 26%
# PP1 inh – PP1-alpha phosphatase inhibitors, primary screen, counter-screen for PP5 inhibitor project, biochemical, fluorescence, OMFP substrate, single point; Serine/threonine-protein phosphatase PP1-alpha catalytic subunit (Homo sapiens), P62136; purified PP1alpha; inhibition, % at 6.7 µM; 0.9% of 320,000 active; AID 2235, 2010;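 active = inhibition above the mean inhibition of all tested compounds plus 3 SD, computed separately for each screening campaign, cut at about 15% in these data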
# PREPL inhibitor – PREPL enzyme inhibitors, primary screen, biochemical, fluorescence polarization; Prolyl endopeptidase-like (Homo sapiens), Q4J6C6; recombinant PREPL, fluorescence polarization activity-based probe; inhibition, % at 5.96 µM; 0.68% of 320,000 active; AID 2751, 2010; in the data active = inhibition above about 43%
# Rpn11 inh – Rpn11 (PSMD14) deubiquitinase inhibitors, primary screen, biochemical, fluorescence polarization, uHTS | human 26S proteasome, Ub4-pepOG fluorescence polarization; 20S core pre-blocked with epoxomicin | inhibition, % at 20 µM | 0.59% of 360,000 active | 26S proteasome non-ATPase regulatory subunit 14 (Homo sapiens), O00487;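 active = inhibition at 20 µM, scaled to each plate's controls, above about 33%, limit read from the data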
# Target sequence (O00487 whole entry, looked up): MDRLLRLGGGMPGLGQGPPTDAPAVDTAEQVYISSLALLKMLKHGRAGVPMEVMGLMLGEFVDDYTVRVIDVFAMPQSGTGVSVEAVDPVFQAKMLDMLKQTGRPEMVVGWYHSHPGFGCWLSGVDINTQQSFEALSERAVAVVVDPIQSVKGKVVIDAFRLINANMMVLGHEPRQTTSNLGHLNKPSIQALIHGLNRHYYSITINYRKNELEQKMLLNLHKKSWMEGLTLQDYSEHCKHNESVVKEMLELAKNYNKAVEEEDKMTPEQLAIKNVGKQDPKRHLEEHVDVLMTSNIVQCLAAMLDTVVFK
# Rpn11 confirm – Rpn11 (PSMD14) deubiquitinase inhibitors, confirmation, biochemical, fluorescence polarization, single concentration; shares compounds with Rpn11 inh; purified human 26S proteasome, Ub4-pepOG fluorescence polarization; proteasome pretreated with epoxomicin; inhibition, % at 20 µM; 29% of 1,900 active
# MMP-2 inh – MMP-2 enzyme inhibition, confirmation, counter-screen for RPN11 inhibitor project, biochemical, fluorescence, single concentration | shares compounds with Rpn11 inh | recombinant MMP-2, FRET peptide cleavage fluorescence | inhibition, % at 20 µM | 4% of 1,900 active | AID 602330, 2012;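 note: human MMP-2 activated beforehand with APMA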
# Thrombin inh – bovine thrombin protease inhibition, confirmation, counter-screen for Rpn11 inhibitor project, biochemical, fluorescence polarization, single concentration. shares compounds with Rpn11 inh. bovine thrombin cleavage of Ub4-pepOG. inhibition, % at 20 µM. 13% of 1,900 active. AID 602333, 2012;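 active = mean inhibition at least 40% at 20 µM, or signal 3 deviations below plate average, so some actives read negative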
# NadD inh conf – inhibitors of S. aureus NadD, confirmation, biochemical, colorimetric, single concentration | shares compounds with NadD block | purified S. aureus NadD, colorimetric enzyme assay | 13% of 2,000 active | inhibition, % at 20 µM; in the data active = inhibition mostly above about 42%, no sharp cut-off; inactive = mostly below about 42%
# Numbers stand for hits; – = inactive; · = not tested or not shown; ! = repeats disagree. Cut-off read from the data, not from the text of the source, unless noted: active = inhibition above about 40%; inactive = the rest.
SMILES,PP5 primary,NadD block,PP1 inh,PREPL inhibitor,Rpn11 inh,NadD inh conf,others
CCOc1cc(C2C(C#N)=C(N)Oc3c2c(=O)oc2ccccc32)ccc1OC(=O)c1cccs1 (centres undefined),–,31,–,–,–,–,
CC(=O)c1ccc2c(c1)C1C(Cl)C(Sc3ccccc3[N+](=O)[O-])CC1C(c1ccccc1[N+](=O)[O-])N2 (centres undefined),–,68,16,–,–,–,
CC(=O)N1N=C2C3CCN(CC3)C2C1c1ccc(Br)cc1 (centres undefined),–,–,–,–,–,·,
Cc1cc(C=C2C(=O)N(C)C(=S)N(C)C2=O)c(C)n1C1CCCCC1,–,–,–,–,50,·,Rpn11 confirm=–;MMP-2 inh=–;Thrombin inh=–
O=C1NCN(c2ccccc2)C12CCN(C(c1cccc3ccccc13)c1nnnn1C1CCCC1)CC2 (centres undefined),·,–,·,·,–,·,
CC(=NCCCn1ccnc1)c1c(O)n(C2CCCCC2)c(=O)[nH]c1=O,–,–,–,–,–,·,
N#CC1=C(N)Oc2c(c(=O)oc3ccccc23)C1c1cccnc1 (centres undefined),–,–,–,–,–,·,
Cc1c(P(=S)(c2ccccc2)c2ccccc2)[n+]2ccccc2n1C,·,–,·,·,79!,·,Rpn11 confirm=78;MMP-2 inh=–;Thrombin inh=–
Cn1cc[n+](C)c1P(=S)(c1ccccc1)c1ccccc1,–,–,–,–,–,·,
Cc1cccc2nc(-c3ccccc3)c(-c3ccc(CN4CCC(n5c(=O)[nH]c6ccccc65)CC4)cc3)nc12,·,45,·,·,·,–,
O=C1CCC2(O)C3Cc4ccc(O)c5c4C2(CCN3Cc2ccoc2)C1O5 (centres undefined),·,–,·,·,–,·,
Cc1cccc(C)c1-n1nnnc1C(c1cccc2ccccc12)N1CCC(n2c(=O)[nH]c3ccccc32)CC1 (centres undefined),·,38,·,·,–,–,
COCCCn1c(-c2ccc(OC)cc2)cc(C(=O)NC2CCCCCCC2)c1C,–,–,–,–,–,·,
CCCCC(=O)N/N=C/c1c(O)n(CCc2ccccc2)c(=O)[nH]c1=O,–,–,–,–,–,·,
O=C1C2CCN(CC2)C12CC2c1ccc(C(F)(F)F)cc1 (centres undefined),–,–,–,–,–,·,
COc1cccc(C2C([N+](=O)[O-])=C(N)Oc3c2c(=O)oc2ccccc32)c1 (centres undefined),–,–,–,–,–,·,
O=c1[nH]c2ccccc2n1C1CCN(C(c2nnnn2Cc2ccccc2)C2CC2)CC1 (centres undefined),·,–,·,·,–,·,
CCCCC(=O)N/N=C/c1c(O)n(Cc2ccc(F)cc2)c(=O)[nH]c1=O,–,–,–,–,50,·,Rpn11 confirm=–;MMP-2 inh=–;Thrombin inh=–
Cc1cc(N(CCCl)CCCl)ccc1C=NNC(=O)Cc1cc(=O)oc2cc(O)ccc12,·,73,·,·,–,59,
CC1=C(C)CC2(CC1)C(=O)NC(=O)NC2=O,·,–,·,·,–,·,
Cc1ccc(-n2c(O)c(/C=N/N3CCCCC3c3cccnc3)c(=O)[nH]c2=S)cc1 (centres undefined),–,–,–,–,55,·,Rpn11 confirm=52;MMP-2 inh=–;Thrombin inh=–
CCc1ccc(N2C(=O)NC(=O)/C(=C\c3cccn3CCOc3ccc(C(C)C)cc3)C2=O)cc1,–,–,–,–,62,·,Rpn11 confirm=–;MMP-2 inh=–;Thrombin inh=–
S=P1(Oc2ccccc2)Nc2ccccc2N1,·,–,·,·,–,·,
O=C1NC(=O)C(Sc2ccccc2[N+](=O)[O-])C(=O)N1,–,–,–,–,–,·,
N#Cc1ccc2nc(-c3ccc(CN4CCC(n5c(=O)[nH]c6ccccc65)CC4)cc3)c(-c3ccccc3)nc2c1,·,43,·,·,·,–,
SMILES,PP5 primary,NadD block,PP1 inh,PREPL inhibitor,Rpn11 inh,NadD inh conf,others
C[C@]12CCC3=C4CCC(=O)C=C4CC[C@H]3C1CC[C@@H]2O (some centres undefined),–,–,–,–,–,·,
Cc1cccc(C)c1-n1nnnc1C(CCc1ccccc1)N1CCC2(CC1)C(=O)NCN2c1ccccc1 (centres undefined),·,41,·,·,–,–,
O=C1NCN(c2ccccc2)C12CCN(C(c1cccc3ccccc13)c1nnnn1C1CCCCC1)CC2 (centres undefined),·,30,·,·,–,–,
CC(=O)c1ccc2c(c1)C1C(Cl)C(Sc3ccccc3[N+](=O)[O-])CC1C(c1ccccc1)N2 (centres undefined),–,37,–,–,–,–,
CN1OC[C@@H]2COc3ccc4ccccc4c3[C@@H]21,–,–,–,–,–,·,
O=C(NCCCN1CC1)Nc1cccc2ccccc12,·,34,·,·,–,–,
Cc1cc(C=C2C(=O)NC(=S)NC2=O)c(C)n1C1CCCC1,–,–,–,–,–,·,

# From PubChem BioAssay
